# From ChEMBL document CHEMBL3988442, “University of Dundee, Small-Polar-MMV Screening Library” (2021)
# Among all 48,000 compounds or so, about 13,000 (27%) showed an effect of 50% or more. The list shows a part of the results.
# Tested on: Wolbachia pipientis
# Experiment: Anti-Wolbachia Cell-Based Screen
# Format: functional
# Design: scale not given: in the data most compounds retested in dose-response had high values
# Details: 5 µM
row,SMILES,Percent Effect
1,Cn1cc(CN2CCCC3(CCN(Cc4ccncc4)C3=O)C2)cn1 (stereo not drawn),102%
2,CN(Cc1ccc(-n2ccnc2)cc1)Cc1ncc[nH]1,-4.002%
3,CN1CCCN(c2cnn(Cc3ccc(C(C)(C)C)cc3)c(=O)c2)CC1,10.83%
4,O=C(Nc1cnc(N2CCOCC2)nc1)c1ccc(C(F)(F)F)cc1,-14.92%
5,Cc1nsc(N2CCN(Cc3cccc(F)c3)CC2)n1,-33.99%
6,O=C1CCCc2cc(-c3csc(CCN4CCOC4=O)n3)ccc2N1,2.984%
7,COC(=O)NCCCn1ccnc1-c1ccccc1,181.6%
8,CCOCC(=O)Nc1nccn1Cc1ccc(Br)cc1,-3.698%
9,CCN1Cc2nc(OC)c(CNC(=O)C3CCS(=O)(=O)CC3)cc2C1=O,82.23%
10,CC1CCCN1C1CCN(C(=O)c2cccc(-c3ccoc3)c2)CC1 (stereo not drawn),2.618%
11,CCCOCCN1CCC2(CC1)CC(c1ccccc1)C(=O)N2C (stereo not drawn),4.457%
12,CS(=O)(=O)Cc1cc(Cl)c2c(c1)OCCCO2,18.55%
13,CCN1CCC(CNC(=O)c2cc(Cl)c[nH]2)CC1,93.05%
14,CC(C)COCCC(=O)Nc1c(-c2ccc(F)cc2)ncn1C,34.39%
15,Cc1ncsc1CN1CC[C@](C)(O)[C@@H](Oc2cccc(F)c2)C1,111.6%
16,Cn1cccc1C(=O)NCc1cn2c(n1)CN(C(=O)c1ccsc1)CC2,7.383%
17,CC(Oc1ccccc1C(F)(F)F)C(=O)NCC(N)=O (stereo not drawn),-1.247%
18,CS(=O)(=O)N1Cc2nccn2CC(CNC(=O)c2cccnc2)C1.O=C(O)C(F)(F)F (stereo not drawn),-1.051%
19,COc1ccc(C)cc1CC(=O)NC(CC(=O)O)c1ccc(F)cc1 (stereo not drawn),6.211%
20,COc1cc(OC)c(CNC(=O)NCc2ccc(C#N)cc2)c(OC)c1,1.359%
21,Cc1ccc(-c2cc(N)c(=O)n(CC(=O)NCC3CCCCC3)n2)s1,-12.04%
22,Cc1c(CN2CCOCC2)c(O)n(CCO)c(=O)c1C#N,129.2%
23,Cc1cc(-c2cc(N)c(=O)n(CC(=O)NC3CCCCC3)n2)c(C)o1,117.4%
24,O=C(O)C(F)(F)F.c1cc(C2CC2)n2cnc(C3CN(Cc4nccs4)CCO3)c2c1 (stereo not drawn),7.631%
25,CCN(c1ccc(C(=O)N2CCC(C)CC2)cc1)S(=O)(=O)CC,137.9%
26,Cc1ccsc1CNc1ccc(C(=O)N2CCNC(=O)C2)cn1,-3.195%
27,Cc1ccn(CC(=O)Nc2cc(-c3ccncc3)[nH]n2)n1,-0.1185%

row,SMILES,Percent Effect
1,COCc1nc(CNC2CCN(C(C)C)CC2)no1,-1.626%
2,CN(Cc1cccc(F)c1)C(=O)CS(=O)(=O)Cc1c(Cl)cccc1Cl,-4.804%
3,Cc1ccc2cccc(S(=O)(=O)N(C)CC3CCN(C)CC3)c2n1,117.6%
4,Nc1nc(N)c2c(n1)OC1(CCN(C(=O)CC3CCCCN3)CC1)C2 (stereo not drawn),102.3%
5,CCOc1ccc(NCc2cnc(N3CCN(C)CC3)nc2)cn1,-2.404%
6,CC(C(=O)NCCCn1ccnc1)n1cc(Br)cn1 (stereo not drawn),2.347%
7,O=C(CCNS(=O)(=O)c1ccccc1)N1CCOC(c2ccccc2)C1 (stereo not drawn),1.988%
8,CCc1noc(CC)c1CC(=O)N1CCC(C(=O)NC(C)C)CC1,-12.02%
9,O=C(NCCN1CCOCC1)c1n[nH]c(=O)c2ccccc12,6.871%
10,CCCS(=O)(=O)c1ccc(N2CCN(Cc3ccccc3)CC2)nn1,5.683%
11,O=C(CCCOc1ccc(F)cc1F)N1CCCC1Cn1cccn1 (stereo not drawn),4.503%
12,Cc1nc[nH]c1-c1nccn1CCN1CCOC1=O,102.9%
13,Cc1noc(C)c1CNc1ccc2nc(C3CC3)sc2c1,-3.579%
14,CCc1sc(-c2nnc(CNC(C)Cn3cccn3)o2)cc1C (stereo not drawn),-4.192%
15,Cc1cc(-c2nn(C)c(Cl)c2CN2CCOCC2CC(=O)O)no1 (stereo not drawn),1.04%
16,Cc1ccc(N2CCCC(c3[nH]ncc3-c3ccccc3)C2)nn1 (stereo not drawn),25.67%
17,CCc1nnc2n1CCN(Cc1csc(-c3ccc(C)o3)n1)C2,-1.199%
18,CC(C)c1nc(CN2CCN(C(C)c3nc(C4CC4)no3)CC2)no1 (stereo not drawn),0.3475%
19,CCC(=O)Nc1cccc(OCC(=O)N(C)Cc2ccon2)c1,-42.8%
20,CN(Cc1cnccn1)C(=O)c1ccnc(OC2CCC2)c1,-12.54%
21,CC(CCSc1ccccc1)N1CCN(C(=O)c2ccccc2O)CC1 (stereo not drawn),4.975%
22,CC(NC(=O)NCCN1CCCCCC1=O)c1ccc(Cl)s1 (stereo not drawn),-4.831%
23,Cc1nc(CNC2CCc3ncnn3C2)oc1C (stereo not drawn),-6.098%
24,COc1cccc2ccc(CN3CCN(c4cccnc4)CC3)nc12,1.116%
25,COc1ccc(NC(C)=O)c(N2CCN(C(C)=O)CC2)n1,4.921%
26,CN(CC1(CO)CCCC1)[C@@H]1c2ccccc2C2(CCNCC2)[C@H]1O,6.987%
